# Source: PubChem BioAssay (NCI)
# About 79,000 compounds went through this panel and 15% of them were active in at least one assay; those are over-represented in the sample as a whole. Values without a mark were called inactive. Activity calls are given as the source filed them. Rule as the data show it: active = growth inhibition above about 70%; inactive = the rest.
# Tests used:
# [1] = NCI Yeast Anticancer Drug Screen. Data for the rad52 strain (AID 147);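 also: 0% = growth of vehicle-treated control cultures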; conditions: S. cerevisiae rad52 mutant growth inhibition, hits give high values
# Summary of the method: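 Vehicle-treated cultures served as the reference for growth inhibition of compound-exposed yeast bearing a DNA repair mutation.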
# [2] = NCI Yeast Anticancer Drug Screen. Data for the wt1 strain (AID 149);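 also: 0% = growth of vehicle-treated wt1 cultures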; conditions: S. cerevisiae wt1 strain (SPY 50644) growth inhibition, hits give high values
# Summary of the method: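 Growth inhibition read against vehicle controls after compound exposure of the wt1 yeast strain.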
# [3] = NCI Yeast Anticancer Drug Screen. Data for the rad50EPP+ strain (AID 151);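 also: 0% = growth of vehicle-treated control cultures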; conditions: S. cerevisiae rad50 mutant strain, hits give high values
# Summary of the method: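 In this screen, rad50EPP+ yeast were exposed to compounds. Growth inhibition was scored against vehicle-treated controls.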
# [4] = NCI Yeast Anticancer Drug Screen. Data for the mgt1 strain (AID 153); conditions: S. cerevisiae mgt1 mutant growth inhibition, hits give high values
# Summary of the method: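 mgt1 strain exposed; growth vs vehicle control recorded as inhibition.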
# [5] = NCI Yeast Anticancer Drug Screen. Data for the rad50 strain (AID 155);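 also: 0% = growth of vehicle-only cultures of the same strain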; conditions: S. cerevisiae rad50 strain growth inhibition, hits give high values
# Summary of the method: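 Readout: growth inhibition relative to vehicle-treated cultures. Compound exposure was carried out in a genetically defined yeast strain deficient in DNA damage repair.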
# [6] = NCI Yeast Anticancer Drug Screen. Data for the mec2-1 strain (AID 157); conditions: S. cerevisiae mec2-1 strain, hits give high values
# Summary of the method: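 Vehicle-treated cultures served as reference for growth inhibition of compound-exposed mec2-1 yeast.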
# [7] = NCI Yeast Anticancer Drug Screen. Data for the rad14 strain (AID 159);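 also: 0% = growth of vehicle-treated control cultures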; conditions: S. cerevisiae rad14 strain growth inhibition, hits give high values
# Summary of the method: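 Growth inhibition vs vehicle controls; genetically altered yeast strain (DNA damage repair defect) treated with test compounds.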
# [8] = NCI Yeast Anticancer Drug Screen. Data for the sgs1 mgt1 strain (AID 161);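 also: 0% = growth of cultures given vehicle only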; conditions: S. cerevisiae sgs1 mgt1 strain, hits give high values
# Summary of the method: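 Read-out: growth inhibition vs vehicle controls. Cells: mutant yeast strain deficient in DNA damage repair.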
# [9] = NCI Yeast Anticancer Drug Screen. Data for the CLN2oe strain (AID 163);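 also: 0% = growth of vehicle-only control cultures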; conditions: S. cerevisiae CLN2oe strain, hits give high values
# Summary of the method: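 Inhibition relative to vehicle-treated yeast is reported. Cells: strain with genetic alteration in cell-cycle control, grown with compound.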
# [10] = NCI Yeast Anticancer Drug Screen. Data for the cln2 rad14 strain (AID 165);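 also: 0% = growth equal to vehicle treated cultures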; conditions: S. cerevisiae cln2 rad14 strain, hits give high values
# Summary of the method: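 Each compound was tested on cln2 rad14 yeast. Inhibition of growth was calculated against vehicle-exposed controls.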
# [11] = NCI Yeast Anticancer Drug Screen. Data for the bub3 strain (AID 167); conditions: S. cerevisiae bub3 mutant strain, hits give high values
# Summary of the method: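 Readout: yeast growth inhibition, expressed relative to vehicle-only wells. The test organism is a mutant strain from a panel with lesions in DNA repair or checkpoint genes.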
# [12] = NCI Yeast Anticancer Drug Screen. Data for the wt2 strain (AID 169);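 also: 0% = growth of vehicle-treated yeast cultures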; conditions: S. cerevisiae wt2 strain growth inhibition, hits give high values
# Summary of the method: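 Inhibition of yeast growth was determined after compound treatment, normalised to controls receiving only vehicle.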
# [13] = NCI Yeast Anticancer Drug Screen. Data for the mlh1 strain (AID 171);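 also: 0% = growth of vehicle-treated control cultures of the same strain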; conditions: S. cerevisiae mlh1 strain growth inhibition, hits give high values
# Summary of the method: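 Vehicle-normalised growth inhibition of a repair- or checkpoint-altered yeast strain following compound treatment.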
# [14] = NCI Yeast Anticancer Drug Screen. Data for the sgs1 strain (AID 173);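 also: 0% = growth of vehicle-only control cultures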; conditions: S. cerevisiae sgs1 mutant, hits give high values
# Summary of the method: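 Screen format: yeast with repair or checkpoint alterations, compound exposure, growth read relative to vehicle.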
# [15] = NCI Yeast Anticancer Drug Screen. Data for the mlh1 rad18 strain (AID 175); conditions: S. cerevisiae mlh1 rad18 strain growth inhibition, hits give high values
# Summary of the method: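 Vehicle-treated cultures served as the reference for growth inhibition in a yeast strain carrying DNA damage repair alterations exposed to each compound.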
# [16] = NCI Yeast Anticancer Drug Screen. Data for the rad18 strain (AID 177); conditions: S. cerevisiae rad18 mutant growth inhibition, hits give high values
# Summary of the method: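 Test articles were incubated with altered yeast defective in DNA damage repair. Results are given as inhibition of growth versus vehicle.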
# [17] = at 5.0 µM (retest, dose inferred, filed as 0.5)
# [18] = at 50.0 µM (retest, dose inferred, filed as 5.0)
smiles,measurement,setting,value
COc1ccccc1N=NC(C(=O)c1ccccc1)C(=O)c1ccccc1,growth inhibition,[1]; at 1.2 µM,3%
same,growth inhibition,[1]; at 3.7 µM,22%
same,growth inhibition,[1]; at 11.0 µM,16%
same,growth inhibition,[1]; at 33.0 µM,97% (active)
same,growth inhibition,[1]; at 100.0 µM,97% (active)
same,growth inhibition,[2]; at 1.2 µM,6%
same,growth inhibition,[2]; at 3.7 µM,3%
same,growth inhibition,[2]; at 11.0 µM,13%
same,growth inhibition,[2]; at 33.0 µM,96% (active)
same,growth inhibition,[2]; at 100.0 µM,96% (active)
same,growth inhibition,[3]; at 1.2 µM,-47%
same,growth inhibition,[3]; at 3.7 µM,-21%
same,growth inhibition,[3]; at 11.0 µM,1%
same,growth inhibition,[3]; at 33.0 µM,17%
same,growth inhibition,[3]; at 100.0 µM,62%
same,growth inhibition,[4]; at 1.2 µM,-29%
same,growth inhibition,[4]; at 3.7 µM,-24%
same,growth inhibition,[4]; at 11.0 µM,4%
same,growth inhibition,[4]; at 33.0 µM,96% (active)
same,growth inhibition,[4]; at 100.0 µM,98% (active)
same,growth inhibition,[5]; at 1.2 µM,-50%
same,growth inhibition,[5]; at 3.7 µM,-50%
same,growth inhibition,[5]; [17],34%
same,growth inhibition,[5]; at 11.0 µM,-16%
same,growth inhibition,[5]; at 33.0 µM,96% (active)
same,growth inhibition,[5]; [18],96% (active)
same,growth inhibition,[5]; at 50.0 µM,93.4% (active)
same,growth inhibition,[5]; at 100.0 µM,96% (active)
same,growth inhibition,[6]; at 1.2 µM,-57%
same,growth inhibition,[6]; at 3.7 µM,-31%
same,growth inhibition,[6]; [17],-3%
same,growth inhibition,[6]; at 11.0 µM,-25%
same,growth inhibition,[6]; at 33.0 µM,91% (active)
same,growth inhibition,[6]; [18],96% (active)
same,growth inhibition,[6]; at 50.0 µM,94.5% (active)
same,growth inhibition,[6]; at 100.0 µM,97% (active)
same,growth inhibition,[7]; at 1.2 µM,-33%
same,growth inhibition,[7]; at 3.7 µM,-29%
same,growth inhibition,[7]; at 11.0 µM,-14%
same,growth inhibition,[7]; at 33.0 µM,98% (active)
same,growth inhibition,[7]; at 100.0 µM,97% (active)
same,growth inhibition,[8]; [17],22%
same,growth inhibition,[8]; [18],95% (active)
same,growth inhibition,[8]; at 50.0 µM,93.7% (active)
same,growth inhibition,[9]; at 1.2 µM,16%
same,growth inhibition,[9]; at 3.7 µM,-5%
same,growth inhibition,[9]; at 11.0 µM,-4%
same,growth inhibition,[9]; at 33.0 µM,94% (active)
same,growth inhibition,[9]; at 100.0 µM,97% (active)
same,growth inhibition,[10]; [17],10%
same,growth inhibition,[10]; [18],95% (active)
same,growth inhibition,[10]; at 50.0 µM,88.8% (active)
same,growth inhibition,[11]; at 1.2 µM,4%
same,growth inhibition,[11]; at 3.7 µM,-17%
same,growth inhibition,[11]; [17],5%
same,growth inhibition,[11]; at 11.0 µM,17%
same,growth inhibition,[11]; at 33.0 µM,95% (active)
same,growth inhibition,[11]; [18],97% (active)
same,growth inhibition,[11]; at 50.0 µM,92.5% (active)
same,growth inhibition,[11]; at 100.0 µM,97% (active)
same,growth inhibition,[12]; at 1.2 µM,-10%
same,growth inhibition,[12]; at 3.7 µM,5%
same,growth inhibition,[12]; at 11.0 µM,-6%
same,growth inhibition,[12]; at 33.0 µM,92% (active)
same,growth inhibition,[12]; at 100.0 µM,97% (active)
same,growth inhibition,[13]; at 1.2 µM,-25%
same,growth inhibition,[13]; at 3.7 µM,-27%
same,growth inhibition,[13]; at 11.0 µM,-1%
same,growth inhibition,[13]; at 33.0 µM,94% (active)
same,growth inhibition,[13]; at 100.0 µM,96% (active)
same,growth inhibition,[14]; at 1.2 µM,-37%
same,growth inhibition,[14]; at 3.7 µM,-6%
same,growth inhibition,[14]; at 11.0 µM,-4%
same,growth inhibition,[14]; at 33.0 µM,96% (active)
same,growth inhibition,[14]; at 100.0 µM,96% (active)
same,growth inhibition,[15]; [17],-7%
same,growth inhibition,[15]; [18],97% (active)
same,growth inhibition,[15]; at 50.0 µM,92.5% (active)
same,growth inhibition,[16]; at 1.2 µM,-5%
same,growth inhibition,[16]; at 3.7 µM,10%
same,growth inhibition,[16]; at 11.0 µM,9%
same,growth inhibition,[16]; at 33.0 µM,96% (active)
same,growth inhibition,[16]; at 100.0 µM,98% (active)
O=C1C(Nc2ccccc2)=C(Oc2ccccc2)C(=O)c2ccccc21,growth inhibition,[1]; at 1.2 µM,-3%
same,growth inhibition,[1]; at 3.7 µM,-6%
same,growth inhibition,[1]; at 11.0 µM,1%
same,growth inhibition,[1]; at 33.0 µM,23%
same,growth inhibition,[1]; at 100.0 µM,32%
same,growth inhibition,[2]; at 1.2 µM,3%
same,growth inhibition,[2]; at 3.7 µM,-10%
same,growth inhibition,[2]; at 11.0 µM,7%
same,growth inhibition,[2]; at 33.0 µM,-4%
same,growth inhibition,[2]; at 100.0 µM,14%
same,growth inhibition,[3]; at 1.2 µM,5%
same,growth inhibition,[3]; at 3.7 µM,20%
same,growth inhibition,[3]; at 11.0 µM,28%
same,growth inhibition,[3]; at 33.0 µM,58%
same,growth inhibition,[3]; at 100.0 µM,60%
same,growth inhibition,[4]; at 1.2 µM,5%
same,growth inhibition,[4]; at 3.7 µM,-2%
same,growth inhibition,[4]; at 11.0 µM,2%
same,growth inhibition,[4]; at 33.0 µM,1%
same,growth inhibition,[4]; at 100.0 µM,-1%
same,growth inhibition,[5]; at 1.2 µM,-6%
same,growth inhibition,[5]; at 3.7 µM,-11%
same,growth inhibition,[5]; [17],-1%
same,growth inhibition,[5]; at 11.0 µM,-5%
same,growth inhibition,[5]; at 33.0 µM,27%
same,growth inhibition,[5]; [18],26%
same,growth inhibition,[5]; at 50.0 µM,23.7%
same,growth inhibition,[5]; at 100.0 µM,38%
same,growth inhibition,[6]; at 1.2 µM,2%
same,growth inhibition,[6]; at 3.7 µM,1%
same,growth inhibition,[6]; [17],3%
same,growth inhibition,[6]; at 11.0 µM,6%
same,growth inhibition,[6]; at 33.0 µM,3%
same,growth inhibition,[6]; [18],20%
same,growth inhibition,[6]; at 50.0 µM,24.4%
same,growth inhibition,[6]; at 100.0 µM,2%
same,growth inhibition,[7]; at 1.2 µM,13%
same,growth inhibition,[7]; at 3.7 µM,0%
same,growth inhibition,[7]; at 11.0 µM,4%
same,growth inhibition,[7]; at 33.0 µM,9%
same,growth inhibition,[7]; at 100.0 µM,-15%
same,growth inhibition,[8]; [17],-2%
same,growth inhibition,[8]; [18],17%
same,growth inhibition,[8]; at 50.0 µM,16.4%
same,growth inhibition,[9]; at 1.2 µM,-6%
same,growth inhibition,[9]; at 3.7 µM,-2%
same,growth inhibition,[9]; at 11.0 µM,1%
same,growth inhibition,[9]; at 33.0 µM,-1%
same,growth inhibition,[9]; at 100.0 µM,-4%
same,growth inhibition,[10]; [17],-7%
same,growth inhibition,[10]; [18],1%
same,growth inhibition,[10]; at 50.0 µM,5.25%
same,growth inhibition,[11]; at 1.2 µM,3%
same,growth inhibition,[11]; at 3.7 µM,9%
same,growth inhibition,[11]; [17],16%
same,growth inhibition,[11]; at 11.0 µM,23%
same,growth inhibition,[11]; at 33.0 µM,55%
same,growth inhibition,[11]; [18],59%
same,growth inhibition,[11]; at 50.0 µM,82.5% (active)
same,growth inhibition,[11]; at 100.0 µM,70% (active)
